LmPK inhibitor: blocks Leishmania mexicana pyruvate kinase activity. Q27686. purified LmPK, Kinase-Glo ATP luminescence, 1 h. Potency, µM (top dose mostly 57.5 µM), for inactives: at the top dose activity change, negative = inhibition, most hits filed as inhibitors. 290,000 compounds, 0.37% hits. AID 1721; note: potency is the fitted concentration of half-maximal effect; % is set by controls: 0 for no effect and ±100 for the full control effect
Target sequence (Q27686 whole entry, looked up): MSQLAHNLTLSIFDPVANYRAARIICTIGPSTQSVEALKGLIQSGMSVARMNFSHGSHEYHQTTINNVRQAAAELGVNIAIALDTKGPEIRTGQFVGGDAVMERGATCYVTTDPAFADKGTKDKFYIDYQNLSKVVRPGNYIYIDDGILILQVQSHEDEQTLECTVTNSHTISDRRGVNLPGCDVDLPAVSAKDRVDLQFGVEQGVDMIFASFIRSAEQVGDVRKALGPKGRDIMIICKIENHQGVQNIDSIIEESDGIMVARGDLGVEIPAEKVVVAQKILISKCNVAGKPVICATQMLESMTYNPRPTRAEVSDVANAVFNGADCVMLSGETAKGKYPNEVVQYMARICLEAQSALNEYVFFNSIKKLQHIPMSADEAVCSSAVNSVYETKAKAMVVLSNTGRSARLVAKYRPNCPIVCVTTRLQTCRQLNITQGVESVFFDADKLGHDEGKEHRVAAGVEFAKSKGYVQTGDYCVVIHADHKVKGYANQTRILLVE
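Kinase-Glo luminescence read after 1 h RT reaction of 0.1 nM LmPK with 0.5 mM PEP and 0.1 mM ADP. Activity scaled between uninhibited and enzyme-free controls.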
FBPA Giardia inh: blocks Giardia fructose-bisphosphate aldolase activity; A8B2U2; purified Giardia FBPA; Potency, µM (highest dose often 59.6 µM), for the others: at the top dose activity, negative = inhibition, hits mostly inhibitors; 290,000 compounds, 0.71% hits; note: potency is the fitted concentration of half-maximal effect; % is set by controls: 0 for no effect and ±100 for the full control effect; nearly all actives have a fitted effect of over 55% in size
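Giardia FBPA (40 nM reagent) was preincubated 10 min at RT with compound (up to 57.5 uM final), then substrate plus GAPDH/TPI/NAD/arsenate coupling system with diaphorase/resazurin was added; resorufin fluorescence (525/598 nm) was read after 20 min.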
Shiga inhibitor: Shiga toxin inhibition. AID 2315. inhibition, % at 38.7 µM. Vero cells, Shiga toxin protein synthesis inhibition reporter. 290,000 compounds, 9.2% hits; in the data active = inhibition mostly above about 28%, no sharp cut-off; inactive = mostly below about 43%; note: 0% is about no effect
CHX counter: counter-screen for Shiga toxin inhibitors: cycloheximide protein synthesis inhibition | cell reporter, cycloheximide protein synthesis inhibition counterscreen | max response, % | 300,000 compounds, 12% hits; in the data active = max response mostly above about 13%, no sharp cut-off; inactive = mostly below about 14%; note: read at 38.3 µM for the half of the compounds with a filed dose; 0% is about no effect
NS1 function inh: inhibitors of influenza NS1 protein function | Potency, µM (top dose mostly 46.1 µM), inactives show at the top dose activity, positive = more growth | 270,000 compounds, 0.4% hits | AID 2326; calls by dose curve; note: potency is the fitted concentration of half-maximal effect; actives are rising curves; nearly all actives have a fitted effect of over 50% in size
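Recovery from NS1-induced slow growth read by OD600 in budding yeast switched to galactose assay medium (pH 6.0, -URA) at 1:100 dilution. Compound 23 nl per well; the matching strain lacking NS1 serves as control.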
* marks the source's active call; other numbers are inactive results; ? = inconclusive; . = no result given; + = active, no number; ! = repeats disagree; [ ] = dose if it differs, or a comment. A selection: hits, their analogues and other compounds. The true share with any hit is near 14%. Unless noted, calls come from the whole dose curve; as a rule, active = well fitted curve in the direction sought with a large enough effect; inconclusive = small, poorly fitted or top-dose-only effect, or another doubt; inactive = no such curve, though single readings can be large; an effect the other way counts as inactive or inconclusive.

SMILES | LmPK inhibitor | FBPA Giardia inh | Shiga inhibitor | CHX counter | NS1 function inh
COc1cc(/C=C2\CCC(C3CCCC3)C2=O)cc(OC)c1OC (centres undefined) | -3.8% | -1.3% | -1.1 | -1.9 | 1.8%
O=C(CSc1cccc2cccnc12)OCC(=O)c1ccccc1 | 2.1% | -4.0% | -10.2 | -3.6 | -64.6%
CCC(=O)Nc1c(-c2ccc3ccccc3c2)nc2ccccn12 | -0.3% | 2.4% | 49.6 | 37.8* | 1.4%
Cc1ccc(NC(=O)N/C=C/c2ccccc2)cc1 | 1.6% | 3.9% | 42.0* | 24.2* | -49.8%
O=C(CSc1ccc(-c2cccs2)nn1)N1CCCCC1 | -20.0% | 6.1% | 52.0* | 46.3* | 2.5%
CN(C)c1cccc(C(=O)Nc2ccc3nc4n(c(=O)c3c2)CCCCC4)c1 | 3.2% | -8.4% | 53.3* | 24.5* | -13.8%
NC1=NC(c2cccc(Cl)c2)N(CCc2ccc(F)cc2)C(N)=N1 (centres undefined) | -4.1% | -13.4% | -10.4 | -1.5 | 2.8%
Cc1ccc2c(c1)C(c1ccncc1)=NNC(c1ccccc1)=N2 | -16.6% | 0.3% | 103.4* | 50.1* | -1.0%
O=C(/C=C/c1ccc2c(c1)OCO2)Nc1c(C(=O)O)[nH]c2ccccc12 | 0.3% | 2.6% | 54.7* | 50.5* | 19.9%
COc1ccc(C)cc1C1=Nc2ccccc2C1(C)C | -1.7% | 4.3% | 9.9 | 8.0 | -14.9%
COC(=O)Cc1ccc(NC(=S)NNC(=O)c2ccccc2Br)cc1 | -0.9% | 26.6% | 1.4 | 14.2 | 3.4%
COc1ccc(NC(=O)CSc2nc(C)c3c(c2C#N)CCCC3)cc1 | -1.1% | . | -25.1 | 1.6 | -14.3%
COc1ccc(CNC(=O)CN(C)S(=O)(=O)c2ccc(Br)s2)cc1 | 2.6% | -4.1% | 25.4 | 22.8* | -23.1%
O=C(N/N=C/c1ccc(OC(=O)c2cccs2)cc1)c1cccc(F)c1 | 1.9% | -2.7% | 31.2 | 47.0* | 0.8%
COc1ccc(C(=O)CSc2nc(C(C)(C)C)nc3ccccc23)cc1 | 4.0% | -4.9% | -3.7 | 6.2 | 1.7%
CC1CN(C(C)C(=O)NC(c2ccccc2)c2ccccc2)CC(C)O1 (centres undefined) | 0.6% | 4.4% | -11.0 | -4.6 | -0.5%
O=C(COC(=O)c1ccc(O)cc1O)c1ccc2c(c1)OCO2 | -1.8% | 10.5% | 92.3* | 76.2* | 0.8%
C/C(=N\NC(=O)c1ccccc1)c1ccc(N2CCCCC2)cc1 | 2.1% | 0.6% | 77.3* | 48.3* | 4.8%
COc1cccc(/C=N/NC(=S)NC2CC3CC2C2C=CCC32)c1O (centres undefined) | -18.1% | 3.4% | 86.8* | 34.9* | -1.0%
CS(=O)(=O)Nc1cccc(-c2nc(N3CCOCC3)c3ccccc3n2)c1 | . | -5.4% | . | . | .
CC1CC(C)CN(CC(=O)c2cccs2)C1 (centres undefined) | 0.5% | -0.7% | -1.3 | -1.8 | 0.9%
COc1cccc(/C=C2\CCC(C3CCCC3)C2=O)c1OC (centres undefined) | -5.6% | -1.5% | 97.5* | 37.6* | -46.7%
CCOc1ccc(S(=O)(=O)N(C)CC(=O)NC2CCCC2)cc1 | 4.0% | 4.0% | -5.9 | -2.2 | -8.5%
Cc1ccsc1/C=N/Nc1nc2ccccc2s1 | -15.4% | 3.1% | 146.4* | 69.9* | ?
CCOC(=O)Cc1csc(NS(=O)(=O)c2ccc(C(F)(F)F)cc2)n1 | 4.6% | 14.7% | -9.7 | -4.3 | 3.3%
SMILES | LmPK inhibitor | FBPA Giardia inh | Shiga inhibitor | CHX counter | NS1 function inh
O=C(c1ccoc1)N1CCCC(Nc2ccc(F)c(F)c2)C1 (centres undefined) | -6.3% | . | -32.5 | 8.0 | 12.7%
COc1ccc(C(C)(C)C)cc1NC(=O)c1ccc2ncsc2c1 | 0.3% | -5.4% | 72.3* | 27.0* | -8.7%
Cc1ccccc1C(=O)O/N=C(\N)c1ccccc1 | -75.0% | -4.0% | 28.1 | 20.7* | -54.2%
Cc1cc(OCCSc2nnc(-c3cccs3)n2C)ccc1Cl | -1.2% | ? | 21.2 | 8.5 | -169.1%
N/C(=N\OC(=O)c1ccccc1F)c1cccc([N+](=O)[O-])c1 | 1.3% | -1.9% | 56.4* | 38.7* | -20.1%
COCCNC(=O)c1cc2c(s1)-c1ccc(Cl)cc1SC2 | 2.4% | 7.6% | 91.3* | 43.8* | -2.2%
CC(=O)Nc1ccc(N/C=C/C(=O)c2ccc(C)cc2)cc1 | -3.9% | 12.7% | 54.7* | 26.6* | 28.3%
CC(C)(C)n1cnc2cc(NCc3ccccc3O)ccc21 | 3.0% | 1.2% | 65.8* | 48.5* | -5.9%
Cc1cccc(/C=C\c2ccccc2)n1 | . | -14.1% | . | . | .
Cc1ccc(S(=O)(=O)N(C)C)cc1NC(=O)c1cc(C(C)(C)C)nn1Cc1ccccc1 | 7.8% | -15.5% | -1.7 | 4.5 | 3.8%
CC(C)NC(=O)CSCc1c(F)cccc1Cl | 10.4% | -5.6% | 8.8 | 8.4* | 8.0%
COc1ccc(NC(=O)c2cc3ccccc3cc2O)cc1 | -0.2% | ? | 62.3* | 33.4* | 0.4%
COc1ccc(NC(=O)c2cncn2-c2ccccc2)cc1 | 0.1% | -4.9% | 1.0 | -2.8 | 9.3%
Cc1[nH]c2ccccc2c1C(=O)COc1ccccc1F | 1.0% | -4.9% | 74.1 | 24.8* | -4.8%
CC1CC[C@@]2(OC1)OC1CC3C4CC=C5CC(O)CC[C@@]5(C)C4CC[C@]3(C)C1C2C (some centres undefined) | . | -0.7% | . | . | .
O=S(=O)(Nc1cc(Sc2cccc3cccnc23)c(O)c2ccccc12)c1ccc(F)cc1 | -7.4% | 1.12µM* | + | 24.5* | -17.8%
CCn1c(-c2csc3ccccc23)n[nH]c1=S | 10µM* | 1.3% | -9.3 | -2.5 | 0.2%
Cc1ccc(C(=O)N/N=C/c2ccc([N+](=O)[O-])s2)cc1 | 3.2% | . | -22.8 | -2.9 | -31.9%
COc1ccc(-c2nnc(-c3cccnc3)o2)cc1 | -5.7% | 2.5% | 61.5* | 27.7* | -62.6%
CCc1cc2c(nc1CC)CCN(CC/C(C)=N/OC[C@@H](C)[C@H](OCc1ccccc1)C(C)C)C2 | . | -0.8%[12.9 µM] | . | . | .
COc1ccccc1Nc1nc(Cl)c(C=O)s1 | -17.6% | 2.4% | 79.9 | 47.8* | .
CCN(CC)S(=O)(=O)c1cccc(C(=O)Nc2ccc3c(c2)OCO3)c1 | -1.9% | -4.8% | 91.2* | 34.8* | -3.3%
COc1ccc(/C=N/NC(=O)c2cccc([N+](=O)[O-])c2)cc1OC | 1.7% | -1.2% | 17.4 | 1.0 | 5.3%
CCN1CCc2c(sc(NC(=O)Cc3ccccc3)c2C(N)=O)C1 | -4.5% | ? | 11.9 | -0.1 | -2.1%
COc1ccc(-c2nnc(-c3ccc(N)cc3)o2)cc1 | -14.2% | -26.0% | 61.9* | 43.9* | -4.3%
COc1ccc(N(CC(=O)Nc2ccccc2C(N)=O)S(=O)(=O)c2ccc(C)c([N+](=O)[O-])c2)cc1 | 0.0% | -3.9% | 45.0 | 23.4* | 1.7%
O=P(O)(CCP(=O)(O)c1ccccc1)c1ccccc1 | . | . | . | . | -1.9%

High-throughput results (PubChem BioAssay)
